Laboratory results from PubChem BioAssay AID431 (Sanford-Burnham Center for Chemical Genomics, 2006).
The campaign covered roughly 63,000 compounds. About 1,100 (1.7%) were called active. The entries come from a sample that favours actives as a whole. Measured potencies and affinities stand elsewhere. Values without a mark were called inactive.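 The calls were made as follows: active = compounds whose percent cytotoxicity in the single-dose primary screen, scaled between solvent and toxic-drug controls, exceeds 50; inactive = the rest.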

Experiment: viability loss of HPDE-C7K cells – cell-based, fluorescence, HTS, primary screen (AID 431);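 also: 0% = DMSO solvent wells and 100% = doxorubicin-treated wells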
Details: HPDE-C7K KRASV12 cells, Alamar Blue viability, 48 h; at 10 µM; stronger effect = higher value

In order of rising cytotoxicity:
1. CCOc1cc(C2C(C#N)=C(N)OC3CCCC(=O)C32)ccc1OCCN1CCOCC1 (configuration not stated)  -27%
2. CCOc1ccc(N2CC(C(=O)Nc3ccc(F)cc3F)CC2=O)cc1 (configuration not stated)  -19.6%
3. Fc1ccc(-c2nnc(SCc3ncc(-c4ccccc4)o3)n2CC2CCCO2)cc1 (configuration not stated)  -17.5%
4. COc1cc(OC)cc(-n2nnnc2SCC(=O)N2CCCC2)c1  -16%
5. CCn1c(SCC(=O)N2CCCC2)nc2c1c(=O)n(C)c(=O)n2C  -12.3%
6. O=C(NCCCN1CCCC1=O)C1CCN(S(=O)(=O)N2CCOCC2)CC1  -9.6%
7. CCCCNC(=O)C1CCCN1C(=O)Nc1cccc(OC)c1 (configuration not stated)  -7.7%
8. Cc1ccc(Cn2c(=N)c(C(=O)NCc3ccco3)cc3c(=O)n4ccccc4nc32)cc1  -6.4%
9. CC(C)C(CC(=O)N1CCCCC1)C1CCOC(C)(C)C1 (configuration not stated)  -5.8%
10. COc1cccc(NC(=O)N2CCC(C(=O)Nc3ccc(C)cc3C)CC2)c1  -5.2%
11. CCCCn1c(NC(=O)CC)c(C#N)c2nc3ccccc3nc21  -5.1%
12. Cc1cc(C)c(C#N)c(N2CCCC(C(N)=O)C2)n1 (configuration not stated)  -4.9%
13. Cc1ccc(C2(C)NC(=O)N(CC(=O)Nc3ccc4c(c3)OCO4)C2=O)cc1 (configuration not stated)  -4.8%
14. COc1cc(Cl)c(C)cc1NC(=O)CSc1nnc(-c2ccccn2)n1Cc1ccco1  -4.6%
15. COc1cc(C2C(C#N)=C(N)Oc3cc(C)oc(=O)c32)cc2c1OCO2 (configuration not stated)  -4.3%
16. COc1ccc(NC(=O)CN(c2ccccc2)S(=O)(=O)N(C)C)cc1OC  -4.2%
17. Nc1c(N2CCN(c3ccccc3)CC2)c2ccccc2oc1=O  -3.7%
18. COc1ccccc1-c1nnc(NC(=O)c2ccc(S(=O)(=O)N(C)C)cc2)o1  -3.2%
19. Cc1ccc(C2C=C(c3ccccc3OC(F)F)Nc3ncnn32)cc1 (configuration not stated)  -1.8%
20. Clc1ccc(NC2=NCCC2)cc1Cl  -1.4%
21. COc1ccc(-c2nnc(SCC(=O)Nc3sc4c(c3C#N)CCC4)n2CC2CCCO2)cc1 (configuration not stated)  -1.4%
22. COc1cccc(C2=CC(c3ccc(N(C)C)cc3)n3ncnc3N2)c1 (configuration not stated)  -1.1%
23. COc1ccc(C(=O)Nc2nnc(-c3ccccc3)o2)cc1OC  -0.9%
24. COc1ccccc1C(=O)Nc1nnc(-c2ccc(Cl)cc2)o1  -0.6%
25. CCOc1ccc(NC(=O)N2CCC(n3c(=O)[nH]c4ccccc43)CC2)cc1  -0.2%
26. CCCCn1c(NC(C)=O)c(C#N)c2nc3ccccc3nc21  -0.1%
27. Cc1ccc(CNC2=NCCCCC2)n1C  0.1%
28. N#Cc1c(/N=C/c2ccco2)sc2c1CCC2  0.3%
29. N#Cc1c2c(c(=S)n(-c3ccccc3)c1N)CCCC2  0.5%
30. NC1=NC(c2ccccc2Cl)n2c(nc3ccccc32)N1 (configuration not stated)  0.6%
31. c1ccc(CSc2nnc(-c3c[nH]c4ccccc34)o2)cc1  1.1%
32. S=c1[nH]nc(Cc2c[nH]c3ccccc23)o1  1.2%
33. CN1CCc2ccccc2C1C1CCNCC1 (configuration not stated)  1.4%
34. COc1ccc(CNC(=O)C2CC(c3ccc(F)cc3)=NO2)cc1 (configuration not stated)  1.6%
35. COc1ccc(S(=O)(=O)Cc2ccc(C(=O)N3CCN(C(=O)c4ccco4)CC3)o2)cc1  1.6%
36. CCCCCn1c(N)c(C#N)c2nc3ccccc3nc21  2.3%
37. COc1ccc(-n2nnnc2S(=O)(=O)Cc2ccc(C(=O)O)cc2)cc1  2.6%
38. CCC(=O)Nc1c(C#N)c2nc3ccccc3nc2n1-c1ccccc1C  2.8%
39. O=C(CN1CCN(C(=O)c2ccco2)CC1)Nc1ccccc1-c1ccccc1  3%
40. CCC1(C)Cc2c(sc3c2c(=O)n(C)c2nnc(SCc4ccccc4)n32)CO1 (configuration not stated)  3.4%
41. COc1ccccc1N1CCN(CC(O)COc2c(OC)cccc2OC)CC1 (configuration not stated)  3.7%
42. CS(=O)(=O)N(CC(=O)N1CCC(C(N)=O)CC1)c1ccc(Oc2ccccc2)cc1  4.5%
43. N=c1c(S(=O)(=O)c2ccccc2)cc2c(=O)n3ccccc3nc2n1Cc1ccco1  4.6%
44. CN(C)S(=O)(=O)c1ccc2c(c1)c(=O)c(C(=O)N1CCN(c3ccccn3)CC1)cn2C  5%
45. O=C(OCc1nnc(-c2ccccc2)o1)c1ccc2c(c1)OCCO2  5.4%
46. Cc1cc(C2N=C(N)Nc3nc4ccccc4n32)c(C)n1-c1ccccc1Cl (configuration not stated)  5.7%
47. C=CCc1ccccc1OCC(O)CN1CCN(c2ccccc2OC)CC1 (configuration not stated)  6.9%
48. O=C(Nc1ncnc2sc3c(c12)CCCCC3)c1ccco1  7.3%
49. C=CCn1c(NC(=O)c2ccccc2Cl)c(C#N)c2nc3ccccc3nc21  7.7%
50. N#Cc1cccc(C(c2nnnn2CCc2ccccc2)N2CCN(C3CCCCC3)CC2)c1 (configuration not stated)  7.9%
51. COc1ccc(-n2c(NC(=O)c3ccco3)c(C#N)c3nc4ccccc4nc32)cc1  9.7%
52. COc1cccc(C(=O)Nc2nnc(-c3ccc(F)cc3)o2)c1  10.3%
53. Cc1cc(NC(=O)CSc2nnc3c(C)cc4cc(C)c(C)cc4n23)no1  10.3%
54. Cc1ccccc1C(=O)Nc1nnc(-c2ccc(F)cc2)o1  10.5%
55. COc1cc(C2=NOC(C(=O)NCc3ccco3)C2)cc(OC)c1OC (configuration not stated)  10.5%
56. CCN(CC)CCNc1nc2c(c(=O)[nH]c(=O)n2C)n1CC(O)COc1ccc(Cl)cc1Cl (configuration not stated)  10.6%
57. CCc1nnc(NC(=O)CSc2nnc(CSc3nc(C)cc(C)n3)n2C)s1  10.6%
58. O=C(CN1C(=O)c2ccccc2C1=O)Nc1cccnc1  10.7%
59. CC1Cn2c(nnc2-c2ccc(F)cc2)S1 (configuration not stated)  11.1%
60. CCn1c(SCC(=O)c2ccc(Cl)cc2)nnc1-c1ccoc1C  12.2%
61. O=C(Nc1ccc2nn(-c3ccccc3)nc2c1)c1ccc(Br)o1  13.2%
62. CCOC(=O)c1c(N)sn(-c2ccccc2)c1=S  13.3%
63. Cc1cc(OCCOCCN(C)CCO)cc(C)c1Cl  16.8%
64. CN(C)c1ccc(C(=O)Nc2nnc(-c3ccc(Cl)cc3)o2)cc1  17.7%
65. Cc1cc(C)c2c(c1)cc(C)c1nnc(SCC(=O)Nc3cc(C)on3)n12  22.6%
66. CCOc1ccccc1NC(=O)C1CCCN(S(=O)(=O)c2cccc3cccnc23)C1 (configuration not stated)  26.1%
67. Cc1ccc(S(=O)(=O)c2cc3c(=O)n4ccccc4nc3n(Cc3ccco3)c2=N)cc1  30.2%
68. CCc1ccc(OCc2nc(-c3ccccn3)no2)c(Br)c1  30.6%
69. CCCCn1c(NC(=O)c2ccccc2Cl)c(C#N)c2nc3ccccc3nc21  35.8%
70. COCc1nnc(NC(=O)c2ccc(S(=O)(=O)N(C)c3ccccc3)cc2)o1  36.3%
71. CCN(Cc1ccccc1)S(=O)(=O)c1ccc(C(=O)Nc2nnc(-c3ccccc3OC)o2)cc1  37.9%
72. N=c1c(C(=O)NCc2ccccc2)cc2c(=O)n3ccccc3nc2n1Cc1ccco1  38.6%
73. COc1ccc(C2=NOC(C(=O)NCc3ccc(F)cc3)C2)cc1 (configuration not stated)  43%
74. COc1cccc(-c2nnc(NC(=O)c3cccc(F)c3)o2)c1  44.6%
75. CC(=O)c1ccc(C(=O)Nc2nnc(-c3ccc(Cl)cc3)o2)cc1  44.7%
76. COc1cccc(C2=NOC(C(=O)NCc3ccc(F)cc3)C2)c1 (configuration not stated)  49.7%

For `COc1ccc(-n2nnnc2S(=O)(=O)CC(=O)N2CCCCC2)cc1`, the cytotoxicity was 56.8% (active).
In the case of `COc1ccccc1N1CCN(CC(O)COc2cccc3ccccc23)CC1` (configuration not stated), the cytotoxicity is reported as 51.3% (active).
For `CN(c1ccccc1)S(=O)(=O)c1ccc(C(=O)Nc2nnc(-c3ccc(F)cc3)o2)cc1`, the cytotoxicity was 62.8% (active).
For `COc1ccccc1-c1nnc(NC(=O)c2ccc(S(=O)(=O)N(C)Cc3ccccc3)cc2)o1`, the cytotoxicity was 64.9% (active).
In the case of `COc1cccc(C(=O)Nc2nnc(-c3ccc(Cl)cc3)o2)c1`, the cytotoxicity is reported as 85% (active).
In the case of `Cc1cccc(-c2nnc(NC(=O)c3ccc(Cl)cc3)o2)c1`, the cytotoxicity is reported as 87.9% (active).
For `CO[C@H]1C[C@@H]2CC[C@@H](C)[C@@](O)(O2)C(=O)C(=O)N2CCCC[C@H]2C(=O)O[C@H]([C@H](C)C[C@@H]2CC[C@@H](O)[C@H](OC)C2)CC(=O)[C@H](C)C=C(C)[C@@H](O)[C@@H](OC)C(=O)[C@H](C)C[C@H](C)C=CC=CC=C1C`, the cytotoxicity was 91% (active).
In the case of `N#Cc1c(NC(=O)c2ccc(Br)o2)n(-c2ccccc2)c2nc3ccccc3nc12`, the cytotoxicity is reported as 58.7% (active).
With `CCCCn1c(NC(=O)c2ccccc2)c(C#N)c2nc3ccccc3nc21` the cytotoxicity was 112% (active).
In the case of `C=CCn1c(NC(=O)c2ccccc2)c(C#N)c2nc3ccccc3nc21`, the cytotoxicity is reported as 65.2% (active).
For `CCCCn1c(NC(=O)c2ccc(F)cc2)c(C#N)c2nc3ccccc3nc21`, the cytotoxicity was 87.7% (active).
For `Cc1ccc(CNC(=O)c2cc3c(=O)n4ccccc4nc3n(Cc3ccco3)c2=N)cc1`, the cytotoxicity was 98.3% (active).
In the case of `COc1ccc(C2=NOC(C(=O)NCc3ccc(F)cc3)C2)cc1OC` (configuration not stated), the cytotoxicity is reported as 58.9% (active).
For `COc1cc(C2=NOC(C(=O)NCc3ccc(F)cc3)C2)cc(OC)c1OC` (configuration not stated), the cytotoxicity was 55.1% (active).
For `Cc1cc(NC(=O)CSc2nnc3c(C)cc4c(C)ccc(C)c4n23)no1`, the cytotoxicity was 70.6% (active).
For `CN(C)c1ccc(C2C=C(c3ccc(Cl)cc3OC(F)F)Nc3ncnn32)cc1` (configuration not stated), the cytotoxicity was 50.9% (active).
